Only some compounds are listed: those with a hit (about 12% of all), similar ones and a draw of the others.
JMJD2A Tudor = qHTS Assay for Inhibitors of JMJD2A-Tudor Domain | Lysine-specific demethylase 4A (Homo sapiens), O75164 | hit rate 4.4% among 390,000 | Potency, µM (titrated, usually from 114 µM), actives largely listed as inhibitors | AlphaScreen JMJD2A-Tudor / H3K4me3 peptide binding | AID 504339, 2011; further: nearly all actives have a fitted effect of over 50% in size
Sfp PPTase inh = qHTS Assay for Inhibitors of Bacillus subtilis Sfp phosphopantetheinyl transferase (PPTase); AID 1490, 2009; Potency, µM, most hits filed as inhibitors; 4'-phosphopantetheinyl transferase ffp (Bacillus subtilis), Q9F4F7; hit rate 3.5% among 310,000; Biochemical Sfp PPTase activity, qHTS;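 further: the enzyme is Sfp with the accession as filed and its product quenches rhodamine fluorescence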
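Compounds were incubated with enzyme (final 15 nM) for 15 min at room temperature before substrate addition started the reaction. Fluorescence at 525 nm excitation, 598 nm emission was recorded immediately and after 30 minutes.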
BAZ2B inh = qHTS Assay for Inhibitors of BAZ2B | AlphaScreen BAZ2B-H3K14Ac peptide displacement | Potency, µM (highest dose often 114 µM), usual class: inhibitors | hit rate 4.4% among 360,000 | AID 504333, 2011; further: nearly all actives have a fitted effect of over 60% in size
Target sequence (Q9UIF8 whole entry, looked up): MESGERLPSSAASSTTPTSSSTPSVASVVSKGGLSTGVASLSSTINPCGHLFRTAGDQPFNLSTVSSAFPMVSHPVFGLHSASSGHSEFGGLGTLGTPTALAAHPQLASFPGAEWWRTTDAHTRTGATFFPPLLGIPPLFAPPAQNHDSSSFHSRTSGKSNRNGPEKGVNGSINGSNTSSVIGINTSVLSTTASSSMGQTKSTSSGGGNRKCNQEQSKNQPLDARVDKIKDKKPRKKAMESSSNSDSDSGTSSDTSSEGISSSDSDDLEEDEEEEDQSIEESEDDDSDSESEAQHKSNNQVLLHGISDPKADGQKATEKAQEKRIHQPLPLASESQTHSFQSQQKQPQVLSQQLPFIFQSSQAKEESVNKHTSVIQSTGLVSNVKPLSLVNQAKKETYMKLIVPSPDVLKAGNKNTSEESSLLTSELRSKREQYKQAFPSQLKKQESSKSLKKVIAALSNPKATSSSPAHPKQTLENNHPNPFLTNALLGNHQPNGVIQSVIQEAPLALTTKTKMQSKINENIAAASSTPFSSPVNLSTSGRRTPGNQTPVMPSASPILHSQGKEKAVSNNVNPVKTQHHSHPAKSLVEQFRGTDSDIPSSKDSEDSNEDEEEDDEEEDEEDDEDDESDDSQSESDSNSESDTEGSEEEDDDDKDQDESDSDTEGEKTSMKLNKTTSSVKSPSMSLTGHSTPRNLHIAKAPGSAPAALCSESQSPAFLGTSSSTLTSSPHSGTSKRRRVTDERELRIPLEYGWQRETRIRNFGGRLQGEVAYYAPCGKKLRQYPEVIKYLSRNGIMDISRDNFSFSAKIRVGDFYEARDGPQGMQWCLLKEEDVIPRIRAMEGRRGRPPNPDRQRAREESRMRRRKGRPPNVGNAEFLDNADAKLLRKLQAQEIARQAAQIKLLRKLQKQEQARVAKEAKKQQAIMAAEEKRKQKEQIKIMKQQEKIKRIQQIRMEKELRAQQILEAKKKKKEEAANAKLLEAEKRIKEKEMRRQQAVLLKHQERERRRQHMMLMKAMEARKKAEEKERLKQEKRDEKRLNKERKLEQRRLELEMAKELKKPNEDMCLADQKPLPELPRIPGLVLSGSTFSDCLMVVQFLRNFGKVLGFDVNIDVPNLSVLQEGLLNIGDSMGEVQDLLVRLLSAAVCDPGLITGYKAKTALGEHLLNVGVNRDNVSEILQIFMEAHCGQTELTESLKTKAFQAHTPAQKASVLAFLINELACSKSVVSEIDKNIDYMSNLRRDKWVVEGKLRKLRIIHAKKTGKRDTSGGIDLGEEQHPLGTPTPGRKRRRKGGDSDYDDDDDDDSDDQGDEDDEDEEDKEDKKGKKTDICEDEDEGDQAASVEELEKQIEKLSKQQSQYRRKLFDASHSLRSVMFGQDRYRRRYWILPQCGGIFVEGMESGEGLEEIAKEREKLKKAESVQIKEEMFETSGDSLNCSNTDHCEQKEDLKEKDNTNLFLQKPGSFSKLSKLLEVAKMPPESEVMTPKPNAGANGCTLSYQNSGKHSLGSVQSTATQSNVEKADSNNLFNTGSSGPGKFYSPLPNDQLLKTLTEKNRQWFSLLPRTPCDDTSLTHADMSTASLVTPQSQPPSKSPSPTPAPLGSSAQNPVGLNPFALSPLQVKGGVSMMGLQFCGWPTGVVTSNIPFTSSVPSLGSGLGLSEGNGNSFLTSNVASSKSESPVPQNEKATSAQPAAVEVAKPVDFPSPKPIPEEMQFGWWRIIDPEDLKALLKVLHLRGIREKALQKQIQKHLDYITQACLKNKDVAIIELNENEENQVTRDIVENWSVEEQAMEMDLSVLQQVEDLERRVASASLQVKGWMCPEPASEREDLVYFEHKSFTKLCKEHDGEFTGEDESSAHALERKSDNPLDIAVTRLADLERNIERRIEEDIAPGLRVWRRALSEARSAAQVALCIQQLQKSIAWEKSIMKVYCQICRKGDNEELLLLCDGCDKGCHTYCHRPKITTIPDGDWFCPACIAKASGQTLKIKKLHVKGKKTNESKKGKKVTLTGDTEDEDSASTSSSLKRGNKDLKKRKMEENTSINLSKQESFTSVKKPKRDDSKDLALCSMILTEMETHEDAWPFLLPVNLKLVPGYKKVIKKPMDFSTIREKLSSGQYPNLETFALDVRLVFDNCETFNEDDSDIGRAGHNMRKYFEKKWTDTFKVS
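Inhibition is scored as reduced AlphaScreen emission. The BAZ2B/b-H3(5-23)K14Ac complex (50 nM each) in PBS pH 7.4, 0.01% Tween-20 meets compound (up to 110 uM) for 30 min at RT before bead addition.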
HP1b chromo inh = HTS for Inhibitors of HP1-beta Chromodomain Interactions with Methylated Histone Tails. Chromobox protein homolog 1 (Homo sapiens), P83916. AlphaScreen HP1-beta / biotin-H3K9me3 peptide binding. Potency, µM (doses to about 114 µM), actives largely listed as inhibitors. hit rate 0.56% among 390,000. AID 540317, 2011; further: nearly all actives have a fitted effect of over 70% in size
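Compound inhibition of the preformed complex between 50 nM HP1-beta and 50 nM biotinylated H3K9me3 peptide was read by AlphaScreen. Buffer was PBS pH 7.4 with 0.01% Tween-20. Incubations ran 30 min at room temperature, with 10 ug/mL donor/acceptor beads.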
G9a inh = qHTS Assay for Inhibitors of Histone Lysine Methyltransferase G9a. Histone-lysine N-methyltransferase EHMT2 (Homo sapiens), Q96KQ7. G9a H3K9 monomethylation, AlphaScreen, 2 h. Potency, µM (titrated, usually from 102 µM), usual class: inhibitors. hit rate 8.8% among 350,000. AID 504332, 2011; further: nearly all actives have a fitted effect of over 75% in size
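Chemiluminescent proximity detection of H3K9 monomethylation, read after 10 min bead incubation in the dark. Reaction: 20 nM G9a, 500 nM biotin-H3K9 peptide, 20 uM SAM cofactor, 2 h, room temperature, following 15 min enzyme-compound preincubation.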
L3MBTL1 block = qHTS Assay for the Inhibitors of L3MBTL1 | Potency, µM (titrated, usually from 57.1 µM), actives largely listed as inhibitors | hit rate 0.66% among 230,000 | AlphaScreen L3MBTL1–H3K9me1 peptide binding | Lethal(3)malignant brain tumor-like protein 1 (Homo sapiens), Q9Y468; further: nearly all actives have a fitted effect of over 60% in size
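AlphaScreen assay: L3MBTL1 (50 nM final) was preincubated 30 min at room temperature with biotinylated H3(1-15)K9me1 peptide (75 nM final), then 30 min with library compounds; streptavidin donor and nickel chelate acceptor beads (10 ug/mL final) added, 30 min dark.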
Hits are given with their value; n = inactive; u = inconclusive; x = not tested or not shown; ! = not confirmed by another sample; [ ] = dose if it differs, or a comment. The call rests on the fitted dose curve; in most records, active means well fitted curve in the direction sought with a large enough effect; inconclusive means small, poorly fitted or top-dose-only effect, or another doubt; inactive means no such curve, though single readings can be large; an effect the other way counts as inactive or inconclusive.

SMILES | JMJD2A Tudor | Sfp PPTase inh | BAZ2B inh | HP1b chromo inh | G9a inh | L3MBTL1 block
CCOC(=O)c1sc(NC(=O)c2ccco2)c(C#N)c1C | n | n | n | n | 45µM | n
COC(=O)[C@@]1(Cc2ccc(OC)cc2)[C@H]2c3cc(C(=O)N(C)C)n(Cc4ccc(Cl)c(C(F)(F)F)c4)c3C[C@H]2CN1C(=O)c1ccccc1 | x | n | x | x | x | x
CCOC(=O)C1(C)/C(=N/Nc2ccccc2)C(=O)C(=O)N1c1ccccc1 (stereo unspecified) | 32µM | n | u | 40µM | 8.9µM | x
O=C(NNS(=O)(=O)c1ccccc1)c1ccncc1 | 10µM | n | n | n | u | n
O=C(CSc1ncc2c(n1)-c1cc(Cl)ccc1N(Cc1ccccc1F)S2(=O)=O)Nc1cccc(C(F)(F)F)c1 | n | x | n | n | n | x
O=C1CC(c2ccco2)CC2=C1C1c3ccccc3C(=O)N1c1ccccc1N2 (stereo unspecified) | n | 20µM | u | n | 18µM | n[11.4 µM]
CCOC(=O)CNC(=O)CSc1nc2nc(C)c(Br)cc2[nH]1 | n | n | n | n | 35µM | n
Cn1c(=O)cc(OCC(=O)NCc2ccc(F)cc2Cl)c2ccccc21 | n | x | n | n | n | x
O=C1c2ccccc2C(=O)C12OC2c1cccc2ccccc12 (stereo unspecified) | n | 28.2µM | n | n | 6.31µM | 14.1µM
CC(C)Cc1nnc(NC(=O)Cc2ccc([N+](=O)[O-])cc2)s1 | n | n | n | n | u | n
COCc1nnc(NC(=O)C2CC(=O)N(c3ccc(C)c(Cl)c3)C2)s1 (stereo unspecified) | n | x | n | n | 16µM | n
COc1ccc(N=Nc2cc(C)ccc2O)cc1 | 25.1µM | n | 8.91µM | 14.1µM | u | u
COc1cccc(C2=CC(=O)CC(c3ccco3)C2)c1 (stereo unspecified) | n | x | x | n | x | x
COc1ccccc1NC(=O)c1ccc2ccccc2c1 | n | x | x | x | x | x
COC(=O)C1=C(CSc2nncn2C)NC(=O)NC1c1cc(C)ccc1C (stereo unspecified) | n | n | n | n | 22µM | n
COc1ccc(C(=O)N(Cc2ccccc2)Cc2ccccc2)cc1COc1ccc(NC(C)=O)cc1 | n | x | x | x | x | x
COCc1ccc(C(=O)N2CCCC(Nc3ccc(C(C)C)cc3)C2)o1 (stereo unspecified) | n | n | u | n | 45µM | x
Cc1ccccc1-n1c(-c2ccc3ccccc3n2)n[nH]c1=S | n | n | n | n | 14.1µM | n
CC(C)[C@H](NC(=O)c1cc2cc(Cl)ccc2n1C)C(=O)N[C@@H](C(=O)O)c1ccccc1 | n | n | n | n | n | x
COc1cccc(-c2nc(-c3ccc(-c4ccccc4)nc3OC)no2)c1 | n | x | n | n | n | x
CCOC(=O)c1c(C)[nH]c(C)c1S(=O)(=O)N1CCC(C(=O)NCc2cccc(C)c2)CC1 | n | x | n | n | n | x
CC(=O)N=c1sc2nc3ccccc3nc2n1N(C(C)=O)C(C)=O | 7.9µM | 45µM | 50µM | u | u | x
COc1ccc(C(=O)N2CCN(Cc3ccccc3C(F)(F)F)CC2)cc1 | 25µM | n | u | u | 20µM | n
O=c1[nH]ncn1-c1ccccc1C(F)(F)F | n | n | n | n | n | n
COc1cccc(/C=N/n2c(COc3ccccc3)n[nH]c2=S)c1O | 50.1µM | u | n | u | 15.8µM | x
SMILES | JMJD2A Tudor | Sfp PPTase inh | BAZ2B inh | HP1b chromo inh | G9a inh | L3MBTL1 block
O=c1onc2cnc3ccccc3n12 | x | n | x | x | n[12.7 µM] | x
CCCSc1nnc(-c2cnn(-c3ccccc3)c2-n2cccc2)n1C | n | n | n | n | 13µM | x
CCCN=C1N/C(=C\c2ccco2)C(=O)N1c1ccccc1 | n | u | n | n | u | x
COc1ccc(OCc2nn3c(-c4cccc(OC)c4)nnc3s2)cc1 | n | u | n | n | u | n
COc1ccc(Cl)cc1NC(=O)CN(C)C(=O)c1ccc2c(c1)OCCO2 | n | x | n | n | 40µM | n
CCNC(=S)N/N=C(\C)c1ccc2c(c1)OCCO2 | n | n | u | n | n | n
COc1cccc(OCC(=O)Nc2c3c(nn2-c2ccccc2)CS(=O)(=O)C3)c1 | u | n | n | n | x | x
COc1ccc(CCNC(=S)NC(=O)c2ccccc2)cc1C | n | n | u | n | 56µM | n
CCC(=O)O | x | n | x | x | n | x
Cc1ccc2c(c1)c1c(n2C)C(C(N)=O)CCC1 (stereo unspecified) | n | n | n | n | 40µM | n
O=C(COc1ccc2ccccc2c1Br)Nc1ncn[nH]1 | n | n | n | n | n | n
COc1ccccc1NC(=O)c1c(NC(=O)c2cccs2)sc2c1CCC(C(C)(C)C)C2 (stereo unspecified) | n | x | n | n | n | x
CCOc1ccc(CNc2ccc3c(c2)ncn3C(C)(C)C)cc1 | u | n | u | n | 79.4µM | x
Cc1ccc(N=Nc2c(C)[nH]n(-c3ccccc3)c2=O)cc1Br | u | n | 12.6µM | n | 3.55µM | n
O=C(CNCc1ccccc1Cl)NCc1ccco1 | n | u | 20µM | 22.4µM | n | n
CC(C)CNC(=O)NC1(C(F)(F)F)Oc2ccccc2O1 | n | n | n | n | u | n
CSC1=NC(=O)/C(=C\c2cccc3ccccc23)S1 | u | n | 39.8µM | n | n | n
COc1ccc(-c2n[nH]c(=S)n2Cc2ccccc2)cc1OC | 10µM | n | n | u | x | n
Cc1ccc(CSC2=NS(=O)(=O)c3ccccc32)cc1 | n | x | x | n | x | x
Cc1ccc(OCc2n[nH]c(=S)n2N)cc1C | u | u | n | n | u | x
CCN(CC)c1ccc(CNCc2cccs2)cc1 | u | n | 50µM | n | u | n
CC(C)[C@H]1C(=O)Nc2ccccc2N1C(=O)N[C@@H](Cc1ccccc1)C(=O)N[C@@H](C(=O)O)c1ccccc1 | n | n | n | n | x | x
Cc1ccc(C(=O)Nc2cccc(C(F)(F)F)c2)cc1NC(=O)c1[nH]cnc1C(N)=O | n | x | x | n | x | n
CNCCCCOc1ccc(C(C)(C)C)cc1Cl | 5.62µM | n | u | u | 14.1µM | n
CCc1ccc2nc(N(CCN(C)C)C(=O)c3ccc4ncsc4c3)sc2c1 | 50.1µM | n | u | u | 10µM | x
O=C(NCc1ccco1)c1ccccc1NS(=O)(=O)c1ccc(Cl)s1 | u | n | u | n | 20µM | x
O=C(c1ccccc1)c1nn(-c2ccccc2)c(=O)cc1C(F)(F)F | n | n | 89.1µM | n | n | n
O=C(Nc1c2c(nn1-c1ccc(F)cc1)CS(=O)C2)c1ccc2c(c1)OCO2 (stereo unspecified) | 89.1µM | n | n | n | x | x
CCCCOC(=O)CNc1n[nH]c(=S)[nH]c1=O | n | 56µM | n | n | n[12.7 µM] | x
